# Test results taken from PubChem BioAssay (EPA / NIEHS).
# Results filed as inconclusive are left out. Active and inactive are the calls of the source. Rule for the calls: active = hit-call score of the fitted dose curve at least 0.9, where 1 is the maximum; inconclusive = response in the unintended direction; inactive = score below 0.9.
# Molecular target: human p21 Activated Kinase 4 (PAK4), PAK4 (gene 10298) (UniProt O96013)
# Assay: NVS_ENZ_hPAK4: NovaScreen (NVS) Enzymatic Assay for human p21 Activated Kinase 4 (PAK4) (AID 2283189)
# In short: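 Extracted PAK4 enzyme activity read by fluorescence with mobility-shift separation 1 h after chemical addition. Duplicate single-concentration screen at 25 uM, DMSO as negative control.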
# Chain of human p21 Activated Kinase 4 (PAK4), PAK4 (gene 10298) (O96013 whole entry, looked up): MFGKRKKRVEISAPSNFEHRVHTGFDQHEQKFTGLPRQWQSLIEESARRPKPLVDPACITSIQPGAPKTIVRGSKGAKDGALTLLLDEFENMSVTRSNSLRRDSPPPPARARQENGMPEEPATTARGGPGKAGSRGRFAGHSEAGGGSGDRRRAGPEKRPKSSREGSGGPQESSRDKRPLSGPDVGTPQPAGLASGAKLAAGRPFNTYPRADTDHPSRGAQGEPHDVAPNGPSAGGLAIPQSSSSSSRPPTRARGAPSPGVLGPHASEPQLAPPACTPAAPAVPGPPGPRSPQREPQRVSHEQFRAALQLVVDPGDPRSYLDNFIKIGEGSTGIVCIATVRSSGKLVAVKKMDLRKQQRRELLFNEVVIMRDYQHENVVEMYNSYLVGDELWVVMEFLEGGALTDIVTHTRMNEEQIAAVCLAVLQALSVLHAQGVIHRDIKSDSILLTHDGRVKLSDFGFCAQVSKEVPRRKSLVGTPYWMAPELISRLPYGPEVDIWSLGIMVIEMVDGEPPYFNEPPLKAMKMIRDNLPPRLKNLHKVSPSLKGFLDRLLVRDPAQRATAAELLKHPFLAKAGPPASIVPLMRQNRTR
row,SMILES,outcome
1,Cc1cc(N=Nc2ccccc2C)ccc1N,inactive
2,C[C@]12C=CC3=C4CCC(=O)C=C4CC[C@H]3[C@@H]1CC[C@@H]2O,inactive
3,CCNS(=O)(=O)C(F)(F)C(F)(F)C(F)(F)C(F)(F)C(F)(F)C(F)(F)C(F)(F)C(F)(F)F,inactive
4,COc1cc(C=O)cc2c1[C@H](COC(N)=O)[C@]1(OC(C)=O)ON2C[C@H]2[C@@H]1N2C(C)=O,inactive
5,Cn1cc(-c2ccccc2)c(=O)c(-c2cccc(C(F)(F)F)c2)c1,inactive

# Molecular target: human Matrix Metalloproteinase-9 (MMP9), MMP9 (gene 4318) (UniProt P14780)
# Assay: NVS_ENZ_hMMP9: NovaScreen (NVS) Enzymatic Assay for human Matrix Metalloproteinase-9 (MMP9) (AID 2283190);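 note: cell-free recombinant MMP9 protease activity read by fluorescent substrate signal; active means inhibition seen as loss of fluorescence signal versus DMSO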
# Procedure: NVS_ENZ_hMMP9 is a biochemical, single-readout assay that uses extracted gene-proteins in a cell-free assay. Measurements were taken 1 hour after chemical dosing in a 96-well plate.NVS_ENZ_hMMP9 is one of one assay component(s) measured or calculated from the NVS_ENZ_hMMP9 assay. It is designed to make measurements of enzyme activity, a form of enzyme reporter, as detected with fluorescence intensity signals by Fluorescence technology.Data from the assay component NVS_ENZ_hMMP9 was analyzed into 1 assay endpoint. This assay endpoint, NVS_ENZ_hMMP9, was analyzed in the positive analysis fitting direction relative to DMSO as the negative control and baseline of activity. Using a type of enzyme reporter, loss-of-signal activity can be used to understand changes in the enzymatic activity as they relate to the gene MMP9. Furthermore, this assay endpoint can be referred to as a primary readout, because this assay has produced multiple assay endpoints where this one serves a enzymatic activity function. To generalize the intended target to other relatable targets, this assay endpoint is annotated to the protease intended target family, where the subfamily is matrix metalloproteinase.
# Binding assays used specific radioligands (tritiated, iodinated) with non-radioactive competitive displacement ligands in agonist or antagonist protocols (as indicated) and various reference compounds and inhibitors to titrate specific binding to receptors and transporters. Most enzyme assays (CYPs, kinases, phosphatases, proteases, HDACs) used recombinant protein and specific substrates (fluorescence mostly, some colorimetric and radioactive) and inhibitors, followed by a biochemical separation of substrate and product. All assays for the biochemical HTS were initially run in duplicate at a single concentration (10 uM for CYP450 assays and 25 uM for all others). […] Each assay was run with positive and negative controls, and concurrent controls on every plate. The follow-up (secondary) screen tested active chemical-pairs in concentration series, as well as a few additional assays not tested in the primary screen, some selected negative inactives, and several cases re-run in the concentration series for confirmatory purposes.
# Chain of human Matrix Metalloproteinase-9 (MMP9), MMP9 (gene 4318) (P14780 whole entry, looked up): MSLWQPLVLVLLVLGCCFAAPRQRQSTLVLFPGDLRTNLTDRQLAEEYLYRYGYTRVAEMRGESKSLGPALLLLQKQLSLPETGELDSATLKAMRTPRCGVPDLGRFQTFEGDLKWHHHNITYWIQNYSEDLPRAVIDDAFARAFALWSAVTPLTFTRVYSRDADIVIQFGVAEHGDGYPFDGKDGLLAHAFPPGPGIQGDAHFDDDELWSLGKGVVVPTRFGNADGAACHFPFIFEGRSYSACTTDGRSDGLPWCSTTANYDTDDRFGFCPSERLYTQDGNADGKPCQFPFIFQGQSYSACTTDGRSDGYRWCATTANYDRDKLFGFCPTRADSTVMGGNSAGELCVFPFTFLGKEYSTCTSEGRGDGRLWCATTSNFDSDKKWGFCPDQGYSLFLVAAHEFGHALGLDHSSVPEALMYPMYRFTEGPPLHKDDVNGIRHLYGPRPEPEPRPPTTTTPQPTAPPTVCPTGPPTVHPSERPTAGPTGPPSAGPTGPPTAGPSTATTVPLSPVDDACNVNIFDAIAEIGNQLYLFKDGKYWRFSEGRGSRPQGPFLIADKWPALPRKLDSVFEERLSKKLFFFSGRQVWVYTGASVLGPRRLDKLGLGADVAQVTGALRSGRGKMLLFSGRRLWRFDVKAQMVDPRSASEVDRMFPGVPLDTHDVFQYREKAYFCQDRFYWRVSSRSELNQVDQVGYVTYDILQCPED
SMILES,outcome,AC50
O=[N+]([O-])c1ccc(Oc2ccc(Cl)cc2Cl)cc1,inactive,
Clc1ccc(C(c2ccc(Cl)cc2)C(Cl)(Cl)Cl)cc1,inactive,
Cc1ccc(N=C=O)cc1N=C=O,inactive,
c1ccc(C2CO2)cc1 (configuration not stated),inactive,
C1=Cc2cccc3cccc1c23,inactive,
CCCCCOC(=O)c1ccccc1C(=O)OCCCCC,,12.6 µM (active)
O=Cc1ccco1,inactive,

# Molecular target: human Phosphodiesterase 4A1 (PDE4A1), PDE4A (gene 5141) (UniProt P27815)
# Assay: NVS_ENZ_hPDE4A1: NovaScreen (NVS) Enzymatic Assay for human Phosphodiesterase 4A1 (PDE4A1) (AID 2283191)
# In short: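 Fluorescent substrate turnover by recombinant PDE4A1 read after 1 h by mobility-shift separation. Primary duplicate screen at 25 uM; hits retested in concentration series with a 50 uM maximum, relative to DMSO.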
# Chain of human Phosphodiesterase 4A1 (PDE4A1), PDE4A (gene 5141) (P27815 whole entry, looked up): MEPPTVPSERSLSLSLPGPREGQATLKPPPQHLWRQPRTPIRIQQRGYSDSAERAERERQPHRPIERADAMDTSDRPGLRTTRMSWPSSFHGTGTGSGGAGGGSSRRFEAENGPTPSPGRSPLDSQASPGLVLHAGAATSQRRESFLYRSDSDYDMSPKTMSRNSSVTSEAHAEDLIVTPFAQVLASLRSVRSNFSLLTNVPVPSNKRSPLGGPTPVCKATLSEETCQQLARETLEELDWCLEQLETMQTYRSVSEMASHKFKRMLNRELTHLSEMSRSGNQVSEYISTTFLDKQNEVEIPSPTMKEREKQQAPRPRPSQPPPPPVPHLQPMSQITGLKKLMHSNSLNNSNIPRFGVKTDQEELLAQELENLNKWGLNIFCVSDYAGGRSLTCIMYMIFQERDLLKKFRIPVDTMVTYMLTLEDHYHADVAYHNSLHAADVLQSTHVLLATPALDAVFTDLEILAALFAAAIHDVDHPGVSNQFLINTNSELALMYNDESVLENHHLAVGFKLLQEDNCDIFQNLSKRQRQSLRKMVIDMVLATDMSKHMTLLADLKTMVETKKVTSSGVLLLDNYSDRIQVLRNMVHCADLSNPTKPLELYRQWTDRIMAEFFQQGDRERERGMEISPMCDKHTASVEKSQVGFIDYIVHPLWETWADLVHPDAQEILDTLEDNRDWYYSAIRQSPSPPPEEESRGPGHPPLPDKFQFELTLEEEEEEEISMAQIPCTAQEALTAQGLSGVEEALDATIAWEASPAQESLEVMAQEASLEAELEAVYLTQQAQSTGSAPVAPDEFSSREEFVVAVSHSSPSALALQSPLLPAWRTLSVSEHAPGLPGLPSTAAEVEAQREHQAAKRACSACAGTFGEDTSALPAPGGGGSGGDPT
row,SMILES,outcome
1,CC(C)(C)OOC(C)(C)CCC(C)(C)OOC(C)(C)C,inactive
2,CCNS(=O)(=O)C(F)(F)C(F)(F)C(F)(F)C(F)(F)C(F)(F)C(F)(F)C(F)(F)C(F)(F)F,inactive
3,CS(=O)(=O)NC(=O)c1cc(Oc2ccc(C(F)(F)F)cc2Cl)ccc1[N+](=O)[O-],inactive
4,O=C(Oc1ccc(Br)cc1)N1CCN2CCC1CC2,inactive
5,CN(C)c1ccc(C(=O)c2ccc(N(C)C)cc2)cc1,inactive
